Test results reported in article PMC7819943, “Rice protein-binding microarrays: a tool to detect cis-acting elements near promoter regions in rice”.
Whole data set: some 68,000 sequences, median “fluorescence intensity (a.u.)” near 9,100, cut for the highest 2% near 16,000. The full list was thinned out, with the highest values kept by preference.

Target: OsWRKY34 (Oryza sativa, UniProt Q0JBA9 1-250)
Assay: protein-binding microarray (RPBM); PBS, 2% BSA, 51.3 ng/ul salmon testes DNA, 50 uM zinc acetate, 200 nM TF, 25 C, 1 h; high values mean tight binding
Conditions: protein: recombinant; tags: N-terminal polyhistidine and DsRed monomer fusion (pET32a); label: CyDye5-dUTP incorporated in the synthesized complementary strand; 3' TTTTT single-stranded linker to array surface; dsDNA, one strand shown
How it was run: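 An Axon 4000B scanner gave the binding signal as per-feature fluorescence intensity in arbitrary units. This followed washing of a custom Agilent array that had been incubated for 1 h at 25 °C with 200 nM protein in PBS, 2% BSA, salmon testes DNA and 50 µM zinc acetate. The proteins were transcription factors fused at the N-terminus to polyhistidine and DsRed, expressed in E. coli BL21-CodonPlus and purified on Ni–NTA.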

Sequence of OsWRKY34 (Q0JBA9 entry or part of it): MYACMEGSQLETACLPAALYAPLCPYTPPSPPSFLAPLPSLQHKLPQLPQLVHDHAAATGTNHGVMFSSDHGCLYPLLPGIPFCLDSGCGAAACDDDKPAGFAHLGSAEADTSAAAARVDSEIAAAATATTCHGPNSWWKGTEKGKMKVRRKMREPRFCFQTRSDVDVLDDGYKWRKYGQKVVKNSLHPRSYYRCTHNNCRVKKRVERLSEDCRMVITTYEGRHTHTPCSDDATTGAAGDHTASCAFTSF

Sequence | binding signal
CATCGACTACCTGCCATTCTTCTACTCCAGGGTCTTCTCGCGGAGTCACCTAGTGCAG | 9510 fluorescence intensity (a.u.)
AGGCGGAGGAGGGGAGGCGGAAGGGGTTCGCGTCGGCGGCCGGAGTCACCTAGTGCAG | 12200 fluorescence intensity (a.u.)
CTATGTTCATCCTCGTGTCATATTGTGTTCATCTTCATACCGGAGTCACCTAGTGCAG | 11600 fluorescence intensity (a.u.)
CTCCTCTAACGTACCATAGAGGGACATACGTTTCTGATGTCGGAGTCACCTAGTGCAG | 8720 fluorescence intensity (a.u.)
CTTTTATTTAACGGATGTTTCACCATGGTCTTTACTGTAGCGGAGTCACCTAGTGCAG | 9320 fluorescence intensity (a.u.)
CCCTATCGAACGACCACCGAAACCATCATCATTCATCACCCGGAGTCACCTAGTGCAG | 9470 fluorescence intensity (a.u.)
GCTTCGCTTTGCGCTCTCTCTATCTCTCTCTCTTCCAAAACGGAGTCACCTAGTGCAG | 8490 fluorescence intensity (a.u.)
TTTGGGGTGTGTTTTTGTCTAGAGGTAAAGTTTTTAAAGTCGGAGTCACCTAGTGCAG | 10600 fluorescence intensity (a.u.)
ATAGATGACGCTGTTGATTTTTTTCTCACATGTTTGACCACGGAGTCACCTAGTGCAG | 10400 fluorescence intensity (a.u.)
CGTTTGGCCAAGTATATGACGCCCTAACTTATAAGTTGACCGGAGTCACCTAGTGCAG | 8420 fluorescence intensity (a.u.)
TGATTTTTTAGGGAGGGGTGGTTAGTATAAGAGGGTTTTCCGGAGTCACCTAGTGCAG | 20000 fluorescence intensity (a.u.)
TCCGTCGTCTTCCTTTACTGGTTCTATGTCTTCTCAGTAACGGAGTCACCTAGTGCAG | 10800 fluorescence intensity (a.u.)
ATTTGTGATGTGGATTTGGGGTGTTACTTTGATTTGGGGACGGAGTCACCTAGTGCAG | 12900 fluorescence intensity (a.u.)
TGGTTGGTTTGTTGGGTTCTTTTCCTTTTTTTTGTTTCTTCGGAGTCACCTAGTGCAG | 26700 fluorescence intensity (a.u.)
AATATTCGACGCCGTTCACTTTTTTAAATATGTTTGACCACGGAGTCACCTAGTGCAG | 9820 fluorescence intensity (a.u.)
GAGATATCGTTGACTTTTAGCATAACATAGACCATTCAGCCGGAGTCACCTAGTGCAG | 18300 fluorescence intensity (a.u.)
CCCTTTCCTTTTCTTTTTTTTTCTCATTTTATCCACAATTCGGAGTCACCTAGTGCAG | 9870 fluorescence intensity (a.u.)
CTTCCTAACGTTCATATCTCTGTGTTTTTAGTGTGTCATACGGAGTCACCTAGTGCAG | 9860 fluorescence intensity (a.u.)
GGCCTCGTCTCCTACCTCGCCGACCCCGACCCCGACCACGCGGAGTCACCTAGTGCAG | 8440 fluorescence intensity (a.u.)
ACTTCAGATGTTTCTTGTTCCTACACTTCGCTGCTTCAGTCGGAGTCACCTAGTGCAG | 11800 fluorescence intensity (a.u.)
TCGCTAGGAGTGGTGGTGGTGGTGGGAGGAGGAGGCGATGCGGAGTCACCTAGTGCAG | 13000 fluorescence intensity (a.u.)
CACCCAAGCCAAGCCCACGACCCGCACCGCAACACGCACACGGAGTCACCTAGTGCAG | 8520 fluorescence intensity (a.u.)
TAAAATTCTGTTCCGCCGCGTTTGCCCTCGTCAACTAATCCGGAGTCACCTAGTGCAG | 9750 fluorescence intensity (a.u.)
ACTCTCCCGTTATTGCCGCCACCGGACCGCTAGCTCCGCACGGAGTCACCTAGTGCAG | 9570 fluorescence intensity (a.u.)
CCCCAACCCGCCGCCAGCCACCGAGCTCGCCACCGTCTCCCGGAGTCACCTAGTGCAG | 8970 fluorescence intensity (a.u.)
TGGTTTTGGCAGCTGCTGTGTGCACTTGTGGGTTTTTTCTCGGAGTCACCTAGTGCAG | 8960 fluorescence intensity (a.u.)
CTACTTGTGCTGTGTCTTTGTTTTTCTTTCACATTTCTAGCGGAGTCACCTAGTGCAG | 14300 fluorescence intensity (a.u.)

Sequence | binding signal
CTAGATTTTTTGGTGACATTTTTTAGTTGGTGTGCACGTGCGGAGTCACCTAGTGCAG | 10200 fluorescence intensity (a.u.)
GCCCGCTGCTATTCTCTCTCATCTTTTATCCTATTAAAATCGGAGTCACCTAGTGCAG | 13200 fluorescence intensity (a.u.)
ATGTGGTTTGGTGAGCGCCGCTGTGCCCACCTAACCCACACGGAGTCACCTAGTGCAG | 27300 fluorescence intensity (a.u.)
CTCGGGAATTCGGGTGGTTTGGTTGGGTTTCGTGGAGAATCGGAGTCACCTAGTGCAG | 18700 fluorescence intensity (a.u.)
CCGCCATCGCCGCCGCCATCCGTTGACCATGGCTTCAGCCCGGAGTCACCTAGTGCAG | 18900 fluorescence intensity (a.u.)
CGTATACCTCGGAGAAGTTCTCATCCGCTGACGTGTCCCGCGGAGTCACCTAGTGCAG | 19600 fluorescence intensity (a.u.)
CTCATTGTTGTTGTGTTGTTGCGTTTGGTTTGGTGTGCTCCGGAGTCACCTAGTGCAG | 8510 fluorescence intensity (a.u.)
CATCCGGCCATGGTGATGACCGGCGGCGATGATCAGCAGCCGGAGTCACCTAGTGCAG | 48200 fluorescence intensity (a.u.)
GGAATATTCTCACATCTCAGCCATCCATTTTCCATCTCAACGGAGTCACCTAGTGCAG | 9090 fluorescence intensity (a.u.)
GAAGTGATGAATATATTAAACTGGTTTGGCTATTATTTCCCGGAGTCACCTAGTGCAG | 8360 fluorescence intensity (a.u.)
ATGTACGACGCTATTGACTTTTTAACCAACGTTTGACTATCGGAGTCACCTAGTGCAG | 11000 fluorescence intensity (a.u.)
GCCTACTCCTACTTGTACATACTTGCTTTTTTTTTTTTTCCGGAGTCACCTAGTGCAG | 17500 fluorescence intensity (a.u.)
GTGGAGCTATACCTTCTACTCTCAGCAATTGTCCTTTAGACGGAGTCACCTAGTGCAG | 9460 fluorescence intensity (a.u.)
AATTTTTTTCCTCTCCTGTTTTGTGCCCTTGATATTATGTCGGAGTCACCTAGTGCAG | 13400 fluorescence intensity (a.u.)
AAACATGTGCTAAAAAGTCAACGGTGTCAAATATTTCGAACGGAGTCACCTAGTGCAG | 15600 fluorescence intensity (a.u.)
AATTGGGTTCGAATTTTTCTCTGGTTCGCTTGTGATTTTGCGGAGTCACCTAGTGCAG | 8240 fluorescence intensity (a.u.)
AGTTTTCTTTGTTCACCTACCGTTTTTTTAGCACGTAGTTCGGAGTCACCTAGTGCAG | 10500 fluorescence intensity (a.u.)
TGAGTTTGTTTGCTGGGTTGGTTCGTGCGTTTTCTTGGATCGGAGTCACCTAGTGCAG | 18800 fluorescence intensity (a.u.)
TCGATTGGGGATTGGGGATTGGGGATCAGGAGGGATGGGGCGGAGTCACCTAGTGCAG | 20900 fluorescence intensity (a.u.)
GCCTCGACATGCGCGTCCGATTTATCCCCTTTTTTTTTTTCGGAGTCACCTAGTGCAG | 8470 fluorescence intensity (a.u.)
TTTTCGTGTTCGGGTTTGGGTTTGAGTGCCGCATCTGCAACGGAGTCACCTAGTGCAG | 21500 fluorescence intensity (a.u.)
CATCGCCCACGCCAATGTCGTCGCCGACGTCTCGCTGCCGCGGAGTCACCTAGTGCAG | 8820 fluorescence intensity (a.u.)
GTTTGATCCATTACAGCTCCACATATATTGTGAAATCATTCGGAGTCACCTAGTGCAG | 10500 fluorescence intensity (a.u.)
CTCGTCACTCGTCTCGTCTCGCACAGTCGCAGCTGCTGCGCGGAGTCACCTAGTGCAG | 8390 fluorescence intensity (a.u.)
GAATTTTGCTTTGGTTCAACCTTTTTTCTCTTCTTTCTCTCGGAGTCACCTAGTGCAG | 9740 fluorescence intensity (a.u.)
CCGTGTTGTCGTTCCTCCAAATTTGTACCGTTTTCCCTCTCGGAGTCACCTAGTGCAG | 8770 fluorescence intensity (a.u.)
GTGCTCGATGCTCGATGCCCTCCTTTTCCGCCATCTTTTTCGGAGTCACCTAGTGCAG | 10200 fluorescence intensity (a.u.)
